BoNT-F LC inh: inhibitors of Botulinum neurotoxin F light chain protease. Multiplex microsphere protease cleavage assay, flow cytometry. inhibition, % at 10 µM. 360,000 tested, 0.22% active. AID 588497; in the data active = inhibition above about 35%, passing the limit was not always enough; inconclusive = no clear call, values can overlap the other calls; note: plate controls were buffer without enzyme for full effect and enzyme alone for no effect
Autofluor counter: flagged as autofluorescent in microsphere protease counterscreen. 360,000 tested, 3.1% active. compound autofluorescence counterscreen, microsphere flow cytometry; active compounds read high. fluorescence intensity (no concentration beside the values). AID 624483; in the data active = fluorescence intensity above about 16000; inconclusive = no clear call, values can overlap the other calls
BoNT-A LC inh2: blocks Botulinum neurotoxin A light chain protease; inhibition, % at 10 µM; AID 588499; 360,000 tested, 0.17% active; multiplex microsphere protease substrate cleavage, flow cytometry; note: plate controls were buffer without enzyme for full effect and enzyme alone for no effect
SSB-PriA inh: blocks PriA binding to SSB C-terminal tail. AlphaScreen SSBct-PriA binding, biotinylated peptide. inhibition, % at 33 µM. 430,000 tested, 0.6% active. AID 1272365; in the data active = inhibition mostly above about 37%, no sharp cut-off; inactive = mostly below about 20%;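 note: plate controls were negative control peptide for no effect and reference peptide for full effect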
Anthrax LF prot: inhibitors of Bacillus anthracis lethal factor protease. multiplex microsphere protease cleavage assay, LF. inhibition, % at 10 µM. 360,000 tested, 0.12% active. AID 588501; note: plate controls were buffer without enzyme for full effect and enzyme alone for no effect
Target sequence (P15917 whole entry, looked up): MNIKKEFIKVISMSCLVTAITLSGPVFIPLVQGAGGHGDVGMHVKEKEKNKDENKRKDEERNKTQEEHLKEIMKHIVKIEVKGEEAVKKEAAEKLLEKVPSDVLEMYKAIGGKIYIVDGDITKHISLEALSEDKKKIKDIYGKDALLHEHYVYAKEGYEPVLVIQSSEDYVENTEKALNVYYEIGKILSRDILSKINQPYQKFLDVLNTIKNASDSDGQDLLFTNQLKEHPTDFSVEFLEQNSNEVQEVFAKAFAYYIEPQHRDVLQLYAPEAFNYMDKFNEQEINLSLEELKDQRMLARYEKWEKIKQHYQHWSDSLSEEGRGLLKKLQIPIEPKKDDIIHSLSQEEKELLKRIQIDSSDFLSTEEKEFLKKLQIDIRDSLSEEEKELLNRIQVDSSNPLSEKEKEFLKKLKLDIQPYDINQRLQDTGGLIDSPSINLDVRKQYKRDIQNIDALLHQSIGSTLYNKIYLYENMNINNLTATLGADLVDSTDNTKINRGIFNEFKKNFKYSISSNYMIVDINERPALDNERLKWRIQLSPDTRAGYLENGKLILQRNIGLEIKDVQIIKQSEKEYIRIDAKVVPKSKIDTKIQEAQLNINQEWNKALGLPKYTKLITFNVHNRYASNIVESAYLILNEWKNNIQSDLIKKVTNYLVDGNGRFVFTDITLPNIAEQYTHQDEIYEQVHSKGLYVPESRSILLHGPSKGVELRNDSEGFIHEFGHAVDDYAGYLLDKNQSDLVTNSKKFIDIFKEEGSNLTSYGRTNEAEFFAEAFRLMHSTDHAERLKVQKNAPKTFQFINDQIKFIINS
The depositor's hits bear a star. Sampled rows, rich in hits. Any-hit rate of the full collection: about 3.1%. Cut-off read from the data, not from the text of the source, unless noted: active = inhibition above about 30%; inconclusive = no clear call, values can overlap the other calls; inactive = below that.

For O=C(Nc1nc(-c2ccccc2)cs1)c1ccc(N2CCOCC2)c([N+](=O)[O-])c1 the results were BoNT-F LC inh 8, Autofluor counter 10115, BoNT-A LC inh2 2, SSB-PriA inh 20 and Anthrax LF prot 2.
O=C(O)c1ccc2c(c1)C(=O)N(C(Cc1ccc(O)cc1)C(=O)O)C2=O (stereo unspecified) was read as BoNT-F LC inh 2, Autofluor counter 21507*, BoNT-A LC inh2 3, SSB-PriA inh -4 and Anthrax LF prot -2.
`O=c1cc(CSc2nnc(-c3ccco3)o2)c2ccccc2[nH]1` gave BoNT-F LC inh 0, Autofluor counter 22171*, BoNT-A LC inh2 inconclusive, SSB-PriA inh -11 and Anthrax LF prot -8.
`Cc1nn2c(C)nc3sc4c(c3c2nc1=O)CC(C)(C)OC4` gave BoNT-F LC inh -6, Autofluor counter 25222*, BoNT-A LC inh2 -6, SSB-PriA inh 0 and Anthrax LF prot 1.
Screening CC(NC(=O)c1ccc(F)cc1)C(c1cccs1)N1CCN(C)CC1 (stereo unspecified) returned BoNT-F LC inh 0, Autofluor counter 21892*, BoNT-A LC inh2 1, SSB-PriA inh -6 and Anthrax LF prot 1.
Screening COc1cc(C(O)P(=O)(OC2CCCCC2)c2ccc(N(C)C)cc2)cc(OC)c1OC (stereo unspecified) returned BoNT-F LC inh -4, Autofluor counter 16951*, BoNT-A LC inh2 -2, SSB-PriA inh -8 and Anthrax LF prot -3.
`O=C(Nc1cnn(Cc2ccc(Cl)cc2)c1)c1cnccn1` gave BoNT-F LC inh 4, Autofluor counter 19189*, BoNT-A LC inh2 4, SSB-PriA inh -5 and Anthrax LF prot -6.
For COCC(C)NCc1cccc2ccccc12 (stereo unspecified) the results were BoNT-F LC inh -2, Autofluor counter 3382, BoNT-A LC inh2 -1, SSB-PriA inh -1 and Anthrax LF prot 0.
N#Cc1ccc(-c2ccc(F)cc2)nc1Oc1ccccc1 was read as BoNT-F LC inh -1, Autofluor counter 9942, BoNT-A LC inh2 -1, SSB-PriA inh -15 and Anthrax LF prot 8.
`N#Cc1nc(-c2cccs2)oc1N1CCN(Cc2ccccc2)CC1` gave BoNT-F LC inh -16, Autofluor counter 9620, BoNT-A LC inh2 -2, SSB-PriA inh 41* and Anthrax LF prot -9.
For CC(=O)Nc1cccc(N2CCCC2=O)c1 the results were BoNT-F LC inh -8, Autofluor counter 25393*, BoNT-A LC inh2 -6, SSB-PriA inh -27 and Anthrax LF prot 0.
CC(C)(C)NC(=O)C(c1c[nH]c2ccccc12)N(C(=O)Cn1nnc(-c2ccc(Cl)cc2)n1)c1ccccc1F (stereo unspecified) was read as BoNT-F LC inh -2, Autofluor counter 2094, BoNT-A LC inh2 -1, SSB-PriA inh -2 and Anthrax LF prot -1.
Screening O=C(NCc1cccs1)c1cccnc1C(=O)O returned BoNT-F LC inh -3, Autofluor counter 17016*, BoNT-A LC inh2 inconclusive, SSB-PriA inh -10 and Anthrax LF prot -7.
For CN1CCCC(OC(=O)c2cccc(Br)c2)C1 (stereo unspecified) the results were BoNT-F LC inh inconclusive, Autofluor counter 3952, BoNT-A LC inh2 -1, SSB-PriA inh 1 and Anthrax LF prot 1.
CCOC(=O)CC(=O)CSc1nc2c(sc(=S)n2-c2ccccc2)c(=O)[nH]1 was read as BoNT-F LC inh 3, Autofluor counter 21967*, BoNT-A LC inh2 inconclusive, SSB-PriA inh -10 and Anthrax LF prot 0.
`CC(=NO)C(=O)NCCCn1ccnc1` gave SSB-PriA inh 17.
`COc1ccc(-c2cc(COC(=O)C3c4ccccc4Oc4ccccc43)no2)cc1OC` gave SSB-PriA inh -8.
For Cc1ccccc1Oc1ncccc1C(=O)/C(C#N)=C/N(C)C the results were BoNT-F LC inh -1, Autofluor counter 23141*, BoNT-A LC inh2 -2, SSB-PriA inh -1 and Anthrax LF prot -1.
CCOC(=O)C=c1sc(=Cc2ccc(C#N)cc2)c(=O)n1CC(=O)Nc1cccc(C)c1C was read as SSB-PriA inh -9.
Nc1cc2c(cc1C(=O)c1ccccc1)OCCO2 was read as BoNT-F LC inh 4, Autofluor counter 3575, BoNT-A LC inh2 1, SSB-PriA inh 4 and Anthrax LF prot -1.
Screening CCCCNC(=O)COC(=O)c1c2c(nc3ccccc13)/C(=C\c1cccs1)CC2 returned BoNT-F LC inh 8, Autofluor counter 3435, BoNT-A LC inh2 15, SSB-PriA inh -1 and Anthrax LF prot 15.
`CC1CC(C)CN(C(=O)c2ccc3c(=O)n(Cc4ccc5c(c4)OCO5)c(=S)[nH]c3c2)C1` (stereo unspecified) gave BoNT-F LC inh 11, Autofluor counter inconclusive, BoNT-A LC inh2 3, SSB-PriA inh 9 and Anthrax LF prot -12.
For O=C(NCCN1CCOCC1)c1cc(-c2ccc(Cl)c(Cl)c2)on1 the results were BoNT-F LC inh -9, Autofluor counter 5942, BoNT-A LC inh2 -1, SSB-PriA inh 6 and Anthrax LF prot -1.
Screening O=C(CCNS(=O)(=O)c1ccccc1F)N1CC(Oc2nccs2)C1 returned SSB-PriA inh -17.
For COc1cccc(N2CC(C(=O)Oc3ccc4ccccc4c3)CC2=O)c1 (stereo unspecified) the results were BoNT-F LC inh -10, Autofluor counter 10482, BoNT-A LC inh2 -1, SSB-PriA inh -4 and Anthrax LF prot -21.
Screening O=C(Nc1ccccc1C(F)(F)F)N1CCC(n2ccnn2)CC1 returned SSB-PriA inh -18.

Screening results: PubChem BioAssay, several laboratories
